Calls of active or inactive are those of the source. Where a call stands in place of a potency, no number is given. Calls come from the whole dose curve; as a rule, active = well fitted activation curve with a large enough effect; inconclusive = small, poorly fitted or top-dose-only effect; inactive = no such curve, though single readings can be large or run the other way.
target: Cytochrome P450 3A4 (Homo sapiens) (UniProt P08684); experiment: qHTS Assay for Activators of Cytochrome P450 3A4 (AID 885); settings: recombinant CYP3A4, Luciferin-PPXE luminescence, 60 min; series mostly up to 11.4 µM; note: nearly all actives have a fitted effect of over 65% in size
Sequence (P08684 whole entry, looked up): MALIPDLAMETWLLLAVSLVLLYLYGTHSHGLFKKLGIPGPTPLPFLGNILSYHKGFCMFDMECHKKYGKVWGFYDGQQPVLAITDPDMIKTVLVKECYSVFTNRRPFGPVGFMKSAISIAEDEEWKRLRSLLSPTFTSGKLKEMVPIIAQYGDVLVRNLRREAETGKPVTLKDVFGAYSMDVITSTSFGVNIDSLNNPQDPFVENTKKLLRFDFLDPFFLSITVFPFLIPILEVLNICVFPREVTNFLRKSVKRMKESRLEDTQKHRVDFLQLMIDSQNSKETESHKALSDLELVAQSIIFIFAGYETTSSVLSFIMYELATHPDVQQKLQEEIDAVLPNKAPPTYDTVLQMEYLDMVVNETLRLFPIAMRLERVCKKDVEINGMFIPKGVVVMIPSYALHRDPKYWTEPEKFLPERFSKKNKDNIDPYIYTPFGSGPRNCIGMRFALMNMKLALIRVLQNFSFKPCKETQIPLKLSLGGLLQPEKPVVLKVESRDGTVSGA
Procedure: NIH Molecular Libraries Screening Centers Network [MLSCN]
NIH Chemical Genomics Center [NCGC]
The P450 gene superfamily is involved in the metabolism and clearance of xenobiotics. This assay used human CYP3A4 to measure the dealkylation of luciferin-6' phenylpiperazinylyl (Luciferin-PPXE; […]) to luciferin. The luciferin is then measured by luminescence after the addition of a luciferase detection reagent. Luciferin-PPXE concentration in the assay was equal to its KM for CYP3A4. Inhibitors and some substrates limit the production of luciferin, and decrease measured luminescence; activators increase the production of luciferin and luminescence.
NCGC Assay Protocol Summary:
Two uL of enzyme and substrate mix (final concentrations: 20nM CYP3A4, 25uM Luciferin-PPXE, 200mM KPO4) were dispensed into a white, solid bottom 1536-well microtiter plate. 23nL of compound was transferred by a pin tool. The plate was incubated at RT for 10 min. Two uL of an NADPH regeneration solution (Promega supplied reagent) was dispensed and the reaction was allowed to continue for 60 min at RT. Then the reaction was stopped by reconstituted luciferin detection buffer. After another 20 min of incubation the plate was read on the ViewLux (Perkin Elmer) at 60 sec exposure and 2x2 binning. This protocol was carried out with Promega-Glo reagents and further information can be found at http://www.promega.com/tbs/tb325/tb325.pdf. Data were normalized to the to AC100 inhibition (57 uM ketoconazole).
Keywords: P450, CYP2D6, Luciferase, MLSMR, MLSCN, NIH Roadmap, qHTS, NCGC

Q: Which Potency does the source give for `Cc1cc(O)c(C(C)C)cc1N=Cc1ccccc1O` here?
A: The Potency was “inactive”.

Q: How did the Potency turn out when `COCCNc1nc(-c2ccc(C(=O)N(C)C)cc2)nc2ccccc12` was run?
A: Its Potency is “inactive”.

Q: How did the Potency turn out when `COCCn1c(=O)c(-c2ccccc2)nc2cnc(Nc3ccccc3)nc21` was run?
A: The Potency was “inactive”.

Q: With `O=c1[nH]c(SCc2c(Cl)c(Cl)c(Cl)c(Cl)c2Cl)nc(=S)[nH]1` as the compound, how does the Potency read?
A: The Potency was “inactive”.

Q: `COCCn1c(=O)c(-c2ccccc2)nc2cnc(Oc3ccccc3)nc21` was tested. Which Potency did it give?
A: Its Potency is “inactive”.

Q: With `S=C(CSc1ccccc1)Nc1cccc2ccccc12` as the compound, how does the Potency read?
A: Its Potency is “inactive”.

Q: For `O=C(CSc1nc2ccccc2c2ccccc12)c1ccccc1`, which Potency is on record?
A: The Potency was “inactive”.

Q: With `O=c1cnc2cnc(Oc3ccccc3)nc2n1Cc1ccc(F)cc1` as the compound, how does the Potency read?
A: Its Potency is “inactive”.

Q: How did the Potency turn out when `c1ccc(CSc2nnc3c4ccccc4c4ccccc4c3n2)cc1` was run?
A: The Potency was “inactive”.

Q: `O=S1(=O)[C@H]([C@H]2CC3c4ccccc4C2c2ccccc23)[C@@H](N2CCCCC2)[C@@H]1c1ccccc1` was tested. Which Potency did it give?
A: Its Potency is “inactive”.

Q: How did the Potency turn out when `COc1ncc2nc(-c3ccc(Cl)cc3)c(=O)n(C[C@H]3CCCO3)c2n1` was run?
A: Its Potency is “inactive”.

Q: For `COCCn1c(=O)c(-c2cc(F)cc(F)c2)nc2cnc(Oc3ccc(OC)cc3)nc21`, which Potency is on record?
A: The Potency was “inactive”.

Q: How did the Potency turn out when `O=C(O)/C=C\C(=O)Nc1ccc2c(c1)C(=O)c1cc(F)ccc1-2` was run?
A: Its Potency is “inactive”.

Q: `c1nc(NCCc2cnc[nH]2)c2[nH]cnc2n1` was tested. Which Potency did it give?
A: The Potency was “inactive”.

Q: With `NS(=O)(=O)c1ccc(N=Nc2cc3ccccc3c(C(=O)O)c2O)cc1` as the compound, how does the Potency read?
A: The Potency was “inactive”.

Q: With `NNC(=O)CNc1cccc(Br)c1` as the compound, how does the Potency read?
A: The Potency was “inactive”.

Q: For `S=C1N[C@H](c2ccccc2)N[C@H](c2ccccc2)S1`, which Potency is on record?
A: The Potency was “inactive”.

Q: With `Cn1c(=O)c2[nH]c(CCS)nc2n(C)c1=O` as the compound, how does the Potency read?
A: The Potency was “inactive”.

Q: Which Potency does the source give for `CNc1ncncc1-c1ccc(C(=O)N(C)C)cc1` here?
A: Its Potency is “inactive”.

Q: Which Potency does the source give for `FC(F)(F)c1nc2nc(Cl)c(Cl)nc2n1CCCN1CCOCC1` here?
A: Its Potency is “inactive”.

Q: For `CCCCCCCC/C=C\CCCCCCCC(=O)N(CCO)CCO`, which Potency is on record?
A: The Potency was “inactive”.

Q: Which Potency does the source give for `Nc1ccc(S(=O)(=O)c2ccc(NC(=O)c3cccnc3)cc2)cc1` here?
A: Its Potency is “inactive”.

Q: For `COc1ncc2nc(-c3cc(F)cc(F)c3)c(=O)n(C3CC3)c2n1`, which Potency is on record?
A: Its Potency is “inactive”.

Q: With `N/N=C1/c2ccccc2N[C@H]1OC(=O)Nc1cccc(Cl)c1` as the compound, how does the Potency read?
A: The Potency was “inactive”.

Q: Which Potency does the source give for `COc1ccc(CNc2ncnc3ccc(-c4ccccc4C#N)cc23)c(OC)c1` here?
A: Its Potency is “inactive”.

Q: For `Cc1cc(C)cc(C(=N)c2ccccc2Cc2cccc3ccccc23)c1`, which Potency is on record?
A: The Potency was “inactive”.

Q: `NS(=O)(=O)c1ccc(N=Nc2ncccc2O)cc1` was tested. Which Potency did it give?
A: The Potency was “inactive”.

Q: How did the Potency turn out when `COc1ccc([C@@H](Nc2ccccn2)c2cc(C(C)(C)C)cc(C(C)(C)C)c2O)cc1` was run?
A: The Potency was “inactive”.

Q: With `COc1cc(-c2ccc(N=C=O)c(OC)c2)ccc1N=C=O` as the compound, how does the Potency read?
A: The Potency was “inactive”.

Q: Which Potency does the source give for `c1ccc2c[n+](Cc3ccnc4ccccc34)ccc2c1` here?
A: Its Potency is “inactive”.

Q: How did the Potency turn out when `CS(=O)(=O)Nc1cccc(-c2nc(NCc3cccnc3)c3ccccc3n2)c1` was run?
A: The Potency was “inactive”.

Q: With `CN(CCc1ccccn1)c1ccc2c(c1)Cc1ccccc1-2` as the compound, how does the Potency read?
A: The Potency was “inactive”.

Q: How did the Potency turn out when `O=C(O)c1ccc(Oc2nc3ccccc3s2)cc1` was run?
A: The Potency was “inactive”.

Q: For `CC(=O)n1c(COS(C)(=O)=O)nc2ccccc21`, which Potency is on record?
A: Its Potency is “inactive”.

Q: For `O[C@@H](C1=C/C(=C\c2ccncc2)c2ccccc21)c1ccncc1`, which Potency is on record?
A: Its Potency is “inactive”.

Q: With `C[N+](C)([O-])CCC=C1c2ccccc2CCc2ccccc21` as the compound, how does the Potency read?
A: The Potency was “inactive”.

Q: `Cn1c(=S)c2[nH]c(SCc3cccnc3)nc2n(C)c1=O` was tested. Which Potency did it give?
A: Its Potency is “inactive”.

Q: How did the Potency turn out when `Cn1ncc2c(Nc3cccc(Cl)c3)nc(Nc3cccc(Cl)c3)nc21` was run?
A: The Potency was “inactive”.

Q: How did the Potency turn out when `Cn1c(=O)c2[nH]c(CCCCc3nc4c([nH]3)c(=O)n(C)c(=S)n4C)nc2n(C)c1=S` was run?
A: The Potency was “inactive”.

Q: For `Cc1c2cnccc2c(C)c2c1c1ccccc1n2CCOC(=O)c1ccccc1`, which Potency is on record?
A: Its Potency is “inactive”.
